The structures appear in SMILES notation. Unmarked numbers belong to inactive results. For part of these data: Potency and affinity values are given separately. Active and inactive are the calls of the source. Unless noted, no rule for the calls is given here.

Assay [1] can be described thus: antimalarial activity against Dd2 strain (AID 2302;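 active = growth inhibition above 50% at the single 2 µM test dose, taken to imply half-maximal potency below 2 µM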;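 also: 0% = DMSO untreated growth and 100% = chloroquine plus artemisinin killed control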). As to conditions: P. falciparum Dd2 in RBCs, LDH growth readout, 72 h; at 2 µM; active compounds read high.
The nature of assay [2]: human hepatoma cell viability loss – ATP luminescence, cytotoxicity control for P. falciparum antimalarial project, primary screen (AID 2303;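 active = inhibition above 50%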;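 also: 0% = DMSO wells and 100% = digitonin-killed cells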). As to conditions: HepG2 viability, 24-48 h, at 10 µM, active compounds read high.
Assay [3] has as its target L-lactate dehydrogenase (Plasmodium falciparum (isolate CDC / Honduras)) (UniProt Q27743). Put plainly: PfLDH activity inhibition – cell lysate, 3D7 strain, counter-screen for P. falciparum growth inhibition project (AID 2304).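 Also: 0% = vehicle and 100% = reference inhibitor.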 As to conditions: P. falciparum 3D7 crude extract, LDH APAD/NBT absorbance; at 2 µM; active compounds read high.
Assay [4] is described as follows: inhibition of 3D7 malaria parasite growth – strain 3D7 (AID 2306).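 Also: 0% = DMSO wells and 100% = chloroquine plus artemisinin control wells.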 Conditions: P. falciparum 3D7 erythrocytic growth, LDH absorbance, 72 h; at 2 µM; active compounds read high.
The target in assay [5] is Calcium-dependent protein kinase 1 (Plasmodium falciparum (isolate 3D7)) (UniProt P62344). Put plainly: PfCDPK1 kinase inhibitors, biochemical, TCAMS library (AID 1159585; cut-off not given, nearly all actives have IC50 up to about 0.98 µM;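 also: inhibitors leave more ATP so luminescence rises with inhibition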). Conditions: recombinant PfCDPK1, Kinase-Glo ATP depletion luminescence. (In general: In Kinase-Glo more light means more ATP remaining.)
Sequence of Calcium-dependent protein kinase 1 (Plasmodium falciparum (isolate 3D7)) (P62344 whole entry, looked up): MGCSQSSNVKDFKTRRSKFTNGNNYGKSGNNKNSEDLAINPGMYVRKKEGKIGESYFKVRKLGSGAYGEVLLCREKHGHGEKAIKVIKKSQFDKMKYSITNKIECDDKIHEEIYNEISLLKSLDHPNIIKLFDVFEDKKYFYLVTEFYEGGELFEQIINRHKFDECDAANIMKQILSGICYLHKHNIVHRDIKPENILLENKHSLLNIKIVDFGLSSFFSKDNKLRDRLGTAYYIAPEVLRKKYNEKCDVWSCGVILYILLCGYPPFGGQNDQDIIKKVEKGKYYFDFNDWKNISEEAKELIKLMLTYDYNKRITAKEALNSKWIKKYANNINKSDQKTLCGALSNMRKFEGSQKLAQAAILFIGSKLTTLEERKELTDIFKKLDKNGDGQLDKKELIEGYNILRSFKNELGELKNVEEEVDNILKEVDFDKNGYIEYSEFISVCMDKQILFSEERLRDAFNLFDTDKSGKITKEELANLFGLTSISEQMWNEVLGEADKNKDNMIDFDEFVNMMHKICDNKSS
In assay [6] the target is Plasmodium falciparum protein kinase 6 (PK6, PF3D7_1337100) (UniProt Q8IDW1). Description: PfPK6 kinase inhibitors, biochemical, TCAMS library (AID 1159586). Conditions: recombinant PfPK6, Kinase-Glo ATP depletion luminescence.
Sequence of Plasmodium falciparum protein kinase 6 (PK6, PF3D7_1337100) (Q8IDW1 1-305): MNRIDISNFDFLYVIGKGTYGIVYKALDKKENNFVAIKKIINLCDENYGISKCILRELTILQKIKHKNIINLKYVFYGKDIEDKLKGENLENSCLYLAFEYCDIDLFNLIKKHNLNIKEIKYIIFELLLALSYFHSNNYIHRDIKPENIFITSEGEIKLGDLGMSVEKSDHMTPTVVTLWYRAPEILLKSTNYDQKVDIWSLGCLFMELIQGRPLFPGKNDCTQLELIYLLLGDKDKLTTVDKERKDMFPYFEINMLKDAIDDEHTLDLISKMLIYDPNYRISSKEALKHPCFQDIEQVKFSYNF
Assay [7] deals with Protein kinase 7 (PK7), Plasmodium falciparum 3D7 (PF3D7_0213400) (UniProt Q7YTF7). Put plainly: inhibition of Plasmodium PK7 catalytic activity – biochemical, TCAMS antimalarial set, Kinase-Glo luminescence (AID 1159587). Conditions: recombinant PfPK7, Kinase-Glo ATP depletion luminescence.
Sequence of Protein kinase 7 (PK7), Plasmodium falciparum 3D7 (PF3D7_0213400) (Q7YTF7 1-343): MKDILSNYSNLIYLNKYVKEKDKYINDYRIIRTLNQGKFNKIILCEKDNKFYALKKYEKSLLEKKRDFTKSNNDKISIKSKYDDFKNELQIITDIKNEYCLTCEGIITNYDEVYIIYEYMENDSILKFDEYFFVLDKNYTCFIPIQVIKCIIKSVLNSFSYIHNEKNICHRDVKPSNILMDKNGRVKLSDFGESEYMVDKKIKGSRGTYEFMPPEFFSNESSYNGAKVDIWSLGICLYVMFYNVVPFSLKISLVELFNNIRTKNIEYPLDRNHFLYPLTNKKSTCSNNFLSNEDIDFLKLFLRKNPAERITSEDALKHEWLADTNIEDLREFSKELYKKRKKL
For assay [8], the target named is Calcium-dependent protein kinase 4 (Plasmodium falciparum (isolate 3D7)) (UniProt Q8IBS5). Put plainly: PfCDPK4 kinase inhibitors, biochemical, TCAMS library (AID 1159588; cut-off not given, nearly all actives have IC50 up to about 0.91 µM). Conditions: recombinant PfCDPK4, Kinase-Glo ATP depletion luminescence.
Sequence of Calcium-dependent protein kinase 4 (Plasmodium falciparum (isolate 3D7)) (Q8IBS5 whole entry, looked up): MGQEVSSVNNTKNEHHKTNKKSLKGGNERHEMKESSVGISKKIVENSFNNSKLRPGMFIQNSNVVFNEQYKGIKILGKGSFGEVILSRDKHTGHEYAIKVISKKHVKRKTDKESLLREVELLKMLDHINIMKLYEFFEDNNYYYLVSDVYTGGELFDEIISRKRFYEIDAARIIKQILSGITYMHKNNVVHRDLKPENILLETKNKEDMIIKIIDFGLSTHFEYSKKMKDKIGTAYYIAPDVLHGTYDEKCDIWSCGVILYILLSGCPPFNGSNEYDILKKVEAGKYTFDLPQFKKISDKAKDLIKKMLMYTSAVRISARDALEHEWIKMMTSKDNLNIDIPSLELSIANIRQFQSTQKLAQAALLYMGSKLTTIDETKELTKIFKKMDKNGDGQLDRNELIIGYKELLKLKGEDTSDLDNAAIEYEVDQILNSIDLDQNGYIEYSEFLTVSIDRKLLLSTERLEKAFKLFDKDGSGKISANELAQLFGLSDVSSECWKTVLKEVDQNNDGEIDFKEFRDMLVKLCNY

Sequence of L-lactate dehydrogenase (Plasmodium falciparum (isolate CDC / Honduras)) (Q27743 whole entry, looked up): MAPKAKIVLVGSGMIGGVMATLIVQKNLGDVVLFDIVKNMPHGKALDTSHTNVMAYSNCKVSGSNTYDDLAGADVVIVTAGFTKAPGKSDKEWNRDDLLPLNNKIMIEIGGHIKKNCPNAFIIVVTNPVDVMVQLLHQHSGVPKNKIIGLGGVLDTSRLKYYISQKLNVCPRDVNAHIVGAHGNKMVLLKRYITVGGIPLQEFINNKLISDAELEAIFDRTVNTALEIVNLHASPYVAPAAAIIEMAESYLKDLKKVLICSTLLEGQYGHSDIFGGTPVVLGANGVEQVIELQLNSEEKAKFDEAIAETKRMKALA

What is called inhibition is the change of the read-out against control, counted positive when it falls. For the molecule `CN1CCC(NCc2ccc(-c3cccc(S(=O)(=O)NCCc4ccccn4)c3)cc2)CC1`, the growth inhibition is -8% in assay [1] and 84% (active) in assay [4]. Moreover, the inhibition is 42% in assay [2] and -1% in assay [3]. Besides, the outcome in assay [5], in assay [6], in assay [7] and in assay [8] was inactive.
In the case of `COc1ccc(CNC2Cc3ccccc3C2)cc1-c1ccc(OC)c(S(=O)(=O)NCCN2CCCC2)c1`, the results for the growth inhibition in assay [1] and in assay [4] were 97% (active) and 101% (active), respectively. In addition, the inhibition in assay [2] is 31%; in assay [3] it was -9%. In addition, the outcome in assay [5], in assay [6], in assay [7] and in assay [8] was inactive.
For the molecule `COc1ccc(CC(=O)Nc2ccc(-c3cccc(-c4nc5c(C)cccc5[nH]4)c3)cc2)cc1O`, the figures for the growth inhibition in assay [1] and in assay [4] were 30% and 96% (active), respectively. In addition, the values for the inhibition in assay [2] and in assay [3] were 6% and 4%, respectively. Moreover, the outcome in assay [5], in assay [6], in assay [7] and in assay [8] was inactive.
Take `CC(NC(=O)c1ccc(O)c(-c2ccc(Cl)c(Cl)c2)c1)C(=O)NCCN1CCCC1` (stereo not drawn): the growth inhibition was 9% in assay [1] and 99% (active) in assay [4]. Besides, the inhibition in assay [2] is -5%; in assay [3] it was -2%. Besides, the outcome in assay [5], in assay [6], in assay [7] and in assay [8] was inactive.
Consider `CC(Cc1ccc(Cl)cc1)Nc1nc(NC2CCCC2)nc(N2CCC(C#N)(c3ccccc3)CC2)n1` (stereo not drawn), for which the figures for the growth inhibition in assay [1] and in assay [4] were 95% (active) and 99% (active), respectively. In addition, the inhibition was 15% in assay [2] and -6% in assay [3]. For the same molecule, the result in assay [5], in assay [6], in assay [7] and in assay [8] was inactive.
As for `OC(CNCc1ccccc1OCc1ccccc1)c1cccc(Br)c1` (stereo not drawn), the figures for the growth inhibition in assay [1] and in assay [4] were 97% (active) and 100% (active), respectively. For the same molecule, the inhibition is -1% in assay [2] and 0% in assay [3]. Besides, the outcome in assay [5], in assay [6], in assay [7] and in assay [8] was inactive.
As for `CN1CCC(N(Cc2ccc(-c3ccc(C(F)(F)F)cc3)cc2)C(=O)Cn2c(SCc3cccc(F)c3F)cc(=O)c3c2CCC3)CC1`, the figures for the growth inhibition in assay [1] and in assay [4] were 83% (active) and 89% (active), respectively. For the same molecule, the inhibition was 50% (active) in assay [2] and 1% in assay [3]. Further, the result in assay [5], in assay [6], in assay [7] and in assay [8] was inactive.
`O=C(c1ccc([N+](=O)[O-])o1)N1CCN(c2nc3c(F)cc(F)cc3s2)CC1`: the growth inhibition was 86% (active) in assay [1] and 93% (active) in assay [4]. For the same molecule, the inhibition in assay [2] is -7%; in assay [3], -4%. Moreover, the outcome in assay [5], in assay [6], in assay [7] and in assay [8] was inactive.
Regarding `COc1ccc(-c2cccc(NC(=O)c3cccs3)c2)cc1CN1CCCN(C)CC1`, the values for the growth inhibition in assay [1] and in assay [4] were 30% and 100% (active), respectively. In addition, the results for the inhibition in assay [2] and in assay [3] were 17% and 9%, respectively. Besides, the outcome in assay [5], in assay [6], in assay [7] and in assay [8] was inactive.
Consider `CC(=O)Oc1c(C2C=CCCC2)c(OC(C)=O)c2ccccc2c1OC(C)=O` (stereo not drawn), for which the results for the growth inhibition in assay [1] and in assay [4] were 79% (active) and 95% (active), respectively. Also, the inhibition in assay [2] is 10%; in assay [3], 7%. In addition, the result in assay [5], in assay [6], in assay [7] and in assay [8] was inactive.
As to `COCCC[C@H]1C(=O)O[C@H]2CCC[C@@H]21`, the growth inhibition was 85% (active) in assay [1] and 93% (active) in assay [4]. The figures for the inhibition in assay [2] and in assay [3] were -9% and -4%, respectively. Besides, the result in assay [5], in assay [6], in assay [7] and in assay [8] was inactive.
Turning to `NC1=NC2(CCCCC2)N(OCCCOc2cc(Cl)c(Cl)cc2Cl)C(N)=N1`, the growth inhibition is 98% (active) in assay [1] and 94% (active) in assay [4]. In addition, the figures for the inhibition in assay [2] and in assay [3] were 62% (active) and -11%, respectively. The outcome in assay [5], in assay [6], in assay [7] and in assay [8] was inactive.
`CCOC(=O)C1=C(C)NC2=C(C(=O)CCC2)C1c1cn(Cc2ccc(Cl)cc2Cl)nc1-c1ccccc1` (stereo not drawn): the results for the growth inhibition in assay [1] and in assay [4] were 96% (active) and 100% (active), respectively. Also, the inhibition in assay [2] was -5%; in assay [3], -2%. In addition, the result in assay [5], in assay [6], in assay [7] and in assay [8] was inactive.
Take `CCCCCn1c(Sc2ccc(C#N)c([N+](=O)[O-])c2)nnc1-c1ccc(Cl)cc1`: the growth inhibition in assay [1] was 29%; in assay [4] it was 88% (active). In addition, the values for the inhibition in assay [2] and in assay [3] were 18% and 3%, respectively. Moreover, the result in assay [5], in assay [6], in assay [7] and in assay [8] was inactive.
As for `COc1cc(NC(=O)c2ccc3c(=O)n(Cc4ccccc4)c(=S)[nH]c3c2)cc(OC)c1OC`, the values for the growth inhibition in assay [1] and in assay [4] were 47% and 94% (active), respectively. Further, the values for the inhibition in assay [2] and in assay [3] were 6% and -3%, respectively. The outcome in assay [5], in assay [6], in assay [7] and in assay [8] was inactive.
Consider `O=C(/C=C/C=C/c1ccc(Cl)c(Cl)c1)NCCCCCN1CCCC2CCCCC21` (stereo not drawn), for which the growth inhibition in assay [1] was 48%; in assay [4], 91% (active). Further, the inhibition in assay [2] is 41%; in assay [3] it was -5%. Besides, the outcome in assay [5], in assay [6], in assay [7] and in assay [8] was inactive.
With `CN(C)c1ccc(-c2ccc(C(=O)NC3CCN(Cc4ccc(C(C)(C)C)cc4)CC3)s2)cc1`, the growth inhibition in assay [1] is 59% (active); in assay [4] it was 95% (active). Besides, the inhibition in assay [2] was 35%; in assay [3], -4%. The result in assay [5], in assay [6], in assay [7] and in assay [8] was inactive.
For `O=C(/C=C/c1ccc(Cl)c(Cl)c1)NCCCCCN1CCC(NC(=O)Nc2ccccc2F)CC1`, the results for the growth inhibition in assay [1] and in assay [4] were 25% and 95% (active), respectively. Besides, the inhibition is 14% in assay [2] and -5% in assay [3]. Also, the outcome in assay [5], in assay [6], in assay [7] and in assay [8] was inactive.
As to `NC(=O)c1ccccc1OCC(=O)Nc1ccc(-c2cccc(-c3nc4ccc(C(F)(F)F)cc4[nH]3)c2)cc1`, the growth inhibition in assay [1] is 11%; in assay [4], 100% (active). The inhibition in assay [2] is 51% (active); in assay [3], -8%. Further, the outcome in assay [5], in assay [6], in assay [7] and in assay [8] was inactive.
Consider `Cc1cccc2[nH]c(-c3ccc(-c4ccc(CNCC5CCCO5)cc4)s3)nc12` (stereo not drawn), for which the results for the growth inhibition in assay [1] and in assay [4] were 96% (active) and 100% (active), respectively. The inhibition in assay [2] was 11%; in assay [3] it was -5%. Further, the outcome in assay [5], in assay [6], in assay [7] and in assay [8] was inactive.
Turning to `O=C(Nc1ccccc1-c1nc2ccccc2s1)C(Cl)(Cl)Cl`, the growth inhibition in assay [1] is 99% (active); in assay [4] it was 97% (active). In addition, the figures for the inhibition in assay [2] and in assay [3] were 12% and -7%, respectively. Further, the result in assay [5], in assay [6], in assay [7] and in assay [8] was inactive.

Values taken from PubChem BioAssay.
